Reference: PubChem BioAssay (Tox21)
Inconclusive results are not listed. A number with no mark means an inactive call. The source made the active and inactive calls. Calls follow the shape of the dose curve; as a rule, active = well fitted activation curve with a large enough effect; inconclusive = small, poorly fitted or top-dose-only effect; inactive = flat fitted curve, though single readings scatter.

Assay: qHTS assay to identify small molecule phospholipidosis (PLD) inducers (AID 1259344)
Details: HepG2 phospholipidosis, LipidTOX Red imaging, 24 h; series mostly up to 38.3 µM; PLD induction: at the top concentration
Outline: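 After 4 h attachment on collagen I, HepG2 cells were dosed with compound alongside LipidTOX Red, kept 24 h at 37 C, fixed, and imaged for lamellar phospholipid pits.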
% is scaled to controls: 0 for no effect and ±100 for the full control effect.

| SMILES | Potency | PLD induction |
| --- | --- | --- |
| CC(C)=CCC/C(C)=C/CC/C(C)=C/CC/C=C(\C)CC/C=C(\C)CCC=C(C)C | inactive | – |
| NC(=S)NS(=O)(=O)c1ccc(N)cc1 | – | -0.138% |
| CCc1cn([C@H]2C[C@H](O)[C@@H](CO)O2)c(=O)[nH]c1=O | – | -0.499% |
| O=C1[O][Bi][O]c2ccccc21 | – | -0.561% |
| C=C(Nc1ccc(OCC)cc1)Nc1ccc(OCC)cc1 | – | 8.79% |
| CO/N=C(\C(=O)N[C@@H]1C(=O)N2C(C(=O)O)=C(C[N+]3(C)CCCC3)CS[C@H]12)c1csc(N)n1 | – | 0.0622% |
| CC[C@@H](C)[C@H](N)C(=O)O | – | -0.598% |
| CC[N+](CC)(CC)CCC(O)(c1ccccc1)C1CCCCC1 (centres undefined) | – | -0.077% [at 15.5 µM] |
| CNC(=O)C[C@@H](N)C(=O)N[C@@H](C(=O)N[C@@H]1C(=O)N2[C@@H]1SC(C)(C)[C@@H]2C(=O)O)c1ccc(O)cc1 | – | -0.107% |
| Cc1cc(C(=O)NCCc2ccc(S(=O)(=O)NC(=O)NN3CCCCCC3)cc2)no1 | – | -0.0169% |
| CCC(O)c1ccccc1 (centres undefined) | – | -0.841% |
| O=C1C2CC3CC1CC(O)(C3)C2 | – | 0.237% |
| CN=C(N)NCCC[C@H](N)C(=O)O | inactive | – |
| CCOc1ccc(S(=O)(=O)O)c2cccnc12 | – | -0.0145% |
| O=c1[nH]c(=O)n([C@H]2C[C@H](O)[C@@H](CO)O2)cc1/C=C/Br | – | -1.81% |
| O=C(O)c1cc2cc(Cc3cccnc3)ccc2o1 | – | 0.373% |
| O=C(Cn1cnnn1)N[C@@H]1C(=O)N2C(C(=O)O)=C(CSc3nncs3)CS[C@H]12 | inactive | – |
| CC[C@H]1OC(=O)C[C@@H](O)[C@H](C)[C@@H](O[C@@H]2O[C@H](C)[C@@H](O[C@H]3C[C@@](C)(O)[C@@H](O)[C@H](C)O3)[C@H](N(C)C)[C@H]2O)[C@@H](CC=O)C[C@@H](C)C(=O)/C=C/C(C)=C/[C@@H]1CO[C@@H]1O[C@H](C)[C@@H](O)[C@@H](OC)[C@H]1OC | inactive | – |
| CC(C)CCC[C@@H](C)[C@H]1CC[C@H]2[C@@H]3CC[C@@H]4C[C@H](O)CC[C@]4(C)[C@H]3CC[C@]12C | – | 0.594% |
| Cc1ncc(C[n+]2csc(CCO)c2C)c(N)n1 | – | -0.398% [at 15.5 µM] |
| CSCCC(N)C(=O)O (centres undefined) | – | -0.419% |
| CC1(C)S[C@@H]2[C@H](N3C(=O)C(c4ccccc4)NC3(C)C)C(=O)N2[C@H]1C(=O)O (some centres undefined) | – | 2.57% |
| O=C(O)CCCC/C=C(\c1ccccc1)c1cccnc1 | – | -0.122% |
| Cc1onc(-c2c(F)cccc2Cl)c1C(=O)N[C@@H]1C(=O)N2[C@@H]1SC(C)(C)[C@@H]2C(=O)O | inactive | – |
